The results in this text go back to PubChem BioAssay (EPA / NIEHS).

Experiment [1] can be described thus: ATG_PBREM_CIS: Attagene CIS-FACTORIAL HepG2 Assay for human Phenobarbital-responsive Enhancer Module (PBREM) (AID 2282955). The following applies: HepG2 PBREM cis-reporter, Attagene multiplexed transcription; actives raise or lower the signal. The gist of the method: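 HepG2 cells transiently transfected with multiple cis-regulated reporter units measure endogenous transcription factor activity; 24 h compound exposure. Reporter mRNA quantified by RT-PCR, fluorescent labelling, HpaI digestion and capillary electrophoresis; bidirectional fit versus DMSO.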

Experiment [2] concerns the target Paired box protein Pax-6 (Homo sapiens) (UniProt P26367). In words: ATG_Pax6_CIS: Attagene CIS-FACTORIAL HepG2 Assay for human Paired Box 6 (PAX6) (AID 2282956). The following applies: HepG2 CIS-FACTORIAL PAX6 reporter transcription, RNA readout; actives raise or lower the signal. In short, it runs like this:
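HepG2 cells transiently transfected with cis-promoter-driven multiplexed reporter units sensing endogenous transcription factor activity; 24 h chemical exposure. Reporter mRNA quantified by RT-PCR, 6-FAM labelling, HpaI digestion and capillary electrophoresis; bidirectional fit versus DMSO baseline.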

A short description of experiment [3]: ATG_PXRE_CIS: Attagene CIS-FACTORIAL HepG2 Assay for human Pregnane X Receptor Element (PXRE) (AID 2282957). The following applies: HepG2 Attagene CIS-FACTORIAL PXRE reporter, mRNA; actives raise or lower the signal. The gist of the method: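 Transfect HepG2 with MRTUs (cis promoter elements); dose chemical, incubate 24 h; isolate RNA, RT with oligo(dT), PCR, 6-FAM label, HpaI cut, CE. Gain/loss fit vs DMSO.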

The nature of experiment [4]: ATG_PPRE_CIS: Attagene CIS-FACTORIAL HepG2 Assay for human Peroxisome Proliferator-activated Response Element (PPRE) (AID 2282958). Conditions: HepG2 PPRE cis-element reporter, Attagene transcription factor profiling; actives raise or lower the signal. The gist of the method: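 HepG2 cells are transiently transfected with multiplexed cis-promoter reporter units to report endogenous PPAR activity. After 24 h dosing, reporter mRNA is read by RT-PCR and capillary electrophoresis. Fitting is bidirectional against DMSO.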

Experiment [5] in a line: ATG_RORE_CIS: Attagene CIS-FACTORIAL HepG2 Assay for human RAR-related Orphan Receptor Element (RORE) (AID 2282959). Conditions: HepG2 Attagene cis-factorial RORE reporter, mRNA; actives raise or lower the signal. In short, it runs like this:
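HepG2 cells carrying transiently transfected cis-regulated reporter units; RORE-driven reporter mRNA quantified 24 h post-dosing by RT-PCR, 6-FAM primer extension, HpaI digestion and capillary electrophoresis. Bidirectional fit versus DMSO.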

Experiment [6] in a line: ATG_Sox_CIS: Attagene CIS-FACTORIAL HepG2 Assay for human SRY-box transcription factor (SOX) (AID 2282960). Conditions: HepG2 Attagene cis-factorial SOX reporter, mRNA; actives raise or lower the signal. The gist of the method:
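HepG2 cells transiently transfected with multiple cis-regulated reporter units, then dosed for 24 h. Reporter mRNA quantified by RT-PCR, fluorescent labelling, HpaI digestion and capillary electrophoresis; bidirectional fit versus DMSO.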

The target in experiment [7] is Transcription factor Sp1 (Homo sapiens) (UniProt P08047). In words: ATG_Sp1_CIS: Attagene CIS-FACTORIAL HepG2 Assay for human Specificity Protein 1 (Sp1) (AID 2282961). Conditions: HepG2 Sp1 cis-reporter transcription, actives raise or lower the signal. The gist of the method: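 HepG2 cells transiently transfected with multiplexed cis-regulated reporter constructs, chemical exposure 24 h. Reporter mRNA quantified by RT-PCR with capillary electrophoresis; bidirectional fit relative to DMSO.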
Chain of Transcription factor Sp1 (Homo sapiens) (P08047 whole entry, looked up): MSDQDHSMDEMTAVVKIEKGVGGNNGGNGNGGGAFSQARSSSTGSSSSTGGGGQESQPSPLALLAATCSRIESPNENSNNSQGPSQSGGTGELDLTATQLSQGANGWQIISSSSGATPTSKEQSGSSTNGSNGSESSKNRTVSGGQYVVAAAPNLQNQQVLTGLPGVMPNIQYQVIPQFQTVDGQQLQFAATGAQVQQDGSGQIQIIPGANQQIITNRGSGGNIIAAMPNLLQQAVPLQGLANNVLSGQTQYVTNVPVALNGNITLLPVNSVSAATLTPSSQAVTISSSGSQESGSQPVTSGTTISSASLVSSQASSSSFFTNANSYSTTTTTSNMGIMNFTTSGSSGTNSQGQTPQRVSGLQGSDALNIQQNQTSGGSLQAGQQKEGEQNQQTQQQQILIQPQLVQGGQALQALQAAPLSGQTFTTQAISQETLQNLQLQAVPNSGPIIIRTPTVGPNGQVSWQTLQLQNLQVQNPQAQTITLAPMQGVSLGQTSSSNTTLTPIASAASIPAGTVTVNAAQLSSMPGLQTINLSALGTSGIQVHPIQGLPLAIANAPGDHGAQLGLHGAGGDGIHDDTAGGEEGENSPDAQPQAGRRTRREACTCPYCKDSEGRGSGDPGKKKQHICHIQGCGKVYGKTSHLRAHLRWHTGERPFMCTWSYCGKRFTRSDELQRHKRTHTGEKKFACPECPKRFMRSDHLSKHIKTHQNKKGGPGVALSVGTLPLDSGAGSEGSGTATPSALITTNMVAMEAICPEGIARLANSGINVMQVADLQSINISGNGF

Experiment [8] in a line: ATG_SREBP_CIS: Attagene CIS-FACTORIAL HepG2 Assay for human Sterol Regulatory Element Binding (SREBP) (AID 2282962). Conditions: HepG2 Attagene cis-factorial SREBP reporter, mRNA; actives raise or lower the signal. In short, it runs like this: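 HepG2 cells transiently transfected with multiplexed cis-promoter reporter units sensing endogenous transcription factors; reporter mRNA measured 24 h after dosing by RT-PCR, 6-FAM labeling, HpaI digestion and capillary electrophoresis. Bidirectional fit versus DMSO.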

The target in experiment [9] is Signal transducer and activator of transcription 3 (Homo sapiens) (UniProt P40763). In words: ATG_STAT3_CIS: Attagene CIS-FACTORIAL HepG2 Assay for human Signal Transducer and Activator of Transcription 3 (STAT3) (AID 2282963). Conditions: HepG2, Attagene cis-factorial STAT3 reporter transcription; actives raise or lower the signal. The gist of the method: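 Endogenous STAT3-responsive cis-element activity was read in transiently transfected HepG2 cells after 24 h treatment. Reporter transcripts were quantified via RT-PCR and capillary electrophoresis, with DMSO as negative control and bidirectional curve fitting.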
Chain of Signal transducer and activator of transcription 3 (Homo sapiens) (P40763 whole entry, looked up): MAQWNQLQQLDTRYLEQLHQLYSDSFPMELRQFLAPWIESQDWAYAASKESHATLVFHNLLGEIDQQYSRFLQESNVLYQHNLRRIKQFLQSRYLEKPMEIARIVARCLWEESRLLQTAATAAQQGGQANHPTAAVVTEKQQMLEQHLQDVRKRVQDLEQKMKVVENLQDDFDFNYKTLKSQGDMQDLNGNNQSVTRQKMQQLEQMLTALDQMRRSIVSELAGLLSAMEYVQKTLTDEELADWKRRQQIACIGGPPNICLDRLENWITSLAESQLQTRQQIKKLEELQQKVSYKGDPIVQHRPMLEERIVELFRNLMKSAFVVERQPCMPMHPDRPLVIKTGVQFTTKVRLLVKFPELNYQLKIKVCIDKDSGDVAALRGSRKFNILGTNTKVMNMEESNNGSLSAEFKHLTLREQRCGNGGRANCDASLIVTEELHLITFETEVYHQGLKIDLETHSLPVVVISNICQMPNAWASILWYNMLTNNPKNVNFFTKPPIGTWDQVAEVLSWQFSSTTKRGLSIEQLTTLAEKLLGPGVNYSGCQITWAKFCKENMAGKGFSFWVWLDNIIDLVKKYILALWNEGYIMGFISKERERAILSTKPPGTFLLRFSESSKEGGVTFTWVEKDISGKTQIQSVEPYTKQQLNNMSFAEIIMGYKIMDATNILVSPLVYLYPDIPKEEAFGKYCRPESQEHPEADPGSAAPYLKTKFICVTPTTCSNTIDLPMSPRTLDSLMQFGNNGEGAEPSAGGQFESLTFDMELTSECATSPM

The nature of experiment [10]: ATG_TA_CIS: Attagene CIS-FACTORIAL HepG2 Assay for human TA Basal Promoter (AID 2282964). Conditions: HepG2 Attagene CIS-factorial TA basal promoter reporter; actives raise or lower the signal. The gist of the method:
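Fluorescence from labelled RT-PCR reporter fragments, separated by capillary electrophoresis, gives the signal. Cells: HepG2 transiently carrying multiple reporter units, 24 h chemical dosing. Gain or loss relative to DMSO.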

Experiment [11] in a line: ATG_TCF_b_cat_CIS: Attagene CIS-FACTORIAL HepG2 Assay for human T-Cell-Factor with beta-catenin (TCF/b-cat) (AID 2282965). The following applies: HepG2 TCF/beta-catenin cis-reporter transcription, actives raise or lower the signal. The gist of the method: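 Endogenous TCF/LEF activity read as reporter transcript level via RT-PCR and capillary electrophoresis fluorescence in transfected HepG2, 24 h exposure; gain or loss of signal fitted against DMSO controls.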

The nature of experiment [12]: ATG_TAL_CIS: Attagene CIS-FACTORIAL HepG2 Assay for human TAL Basal Promoter (AID 2282966).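 Note: background control endpoint measuring basal TAL promoter reporter mRNA not a specific factor.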 Conditions: HepG2 Attagene cis-factorial TAL promoter reporter; actives raise or lower the signal. The gist of the method: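 Fluorescence of labelled reporter cDNA fragments, resolved by capillary electrophoresis, gave the readout. Human HepG2 liver cells carried transiently transfected cis-element reporter units and were treated for 24 hours; activity was fitted bidirectionally against DMSO.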

The nature of experiment [13]: ATG_TGFb_CIS: Attagene CIS-FACTORIAL HepG2 Assay for human Transforming Growth Factor (TGF) (AID 2282967). The following applies: HepG2 Attagene CIS TGFb reporter, mRNA transcription; actives raise or lower the signal. The gist of the method:
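Bidirectional fitting relative to DMSO gave the endpoint. Underlying data: reporter mRNA from HepG2 cells carrying transiently transfected cis-regulated reporter constructs, harvested 24 h after dosing and analyzed by RT-PCR and capillary electrophoresis.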

Experiment [14] is described as follows: ATG_VDRE_CIS: Attagene CIS-FACTORIAL HepG2 Assay for human Vitamin D Receptor Element (VDRE) (AID 2282968). Conditions: HepG2 VDRE cis-reporter transcription, actives raise or lower the signal. The gist of the method:
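Reporter mRNA induction, quantified by capillary electrophoresis of fluorescently labelled RT-PCR products, was read 24 h after dosing HepG2 cells carrying transiently transfected cis-regulated reporter units; gain or loss relative to DMSO.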

In experiment [15] the target is Estrogen receptor (Homo sapiens) (UniProt P03372). Description: ATG_ERa_TRANS: Attagene TRANS-FACTORIAL HepG2 Assay for human Estrogen Receptor alpha (ERa) (AID 2282970; active = hit-call score of the fitted dose curve at least 0.9, where 1 is the maximum). Conditions: HepG2 Attagene TRANS ERa GAL4 reporter, mRNA. In short, it runs like this: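 Human liver HepG2, transient transfection of multiple GAL4-UAS reporter units; TRANS format (exogenous NR-Gal4 chimera). 24 h dosing. Readout: reporter mRNA, RT-PCR, 6-FAM primer extension, HpaI digest, capillary electrophoresis. Positive direction vs DMSO.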
Chain of Estrogen receptor (Homo sapiens) (P03372 whole entry, looked up, the tested form may be a part): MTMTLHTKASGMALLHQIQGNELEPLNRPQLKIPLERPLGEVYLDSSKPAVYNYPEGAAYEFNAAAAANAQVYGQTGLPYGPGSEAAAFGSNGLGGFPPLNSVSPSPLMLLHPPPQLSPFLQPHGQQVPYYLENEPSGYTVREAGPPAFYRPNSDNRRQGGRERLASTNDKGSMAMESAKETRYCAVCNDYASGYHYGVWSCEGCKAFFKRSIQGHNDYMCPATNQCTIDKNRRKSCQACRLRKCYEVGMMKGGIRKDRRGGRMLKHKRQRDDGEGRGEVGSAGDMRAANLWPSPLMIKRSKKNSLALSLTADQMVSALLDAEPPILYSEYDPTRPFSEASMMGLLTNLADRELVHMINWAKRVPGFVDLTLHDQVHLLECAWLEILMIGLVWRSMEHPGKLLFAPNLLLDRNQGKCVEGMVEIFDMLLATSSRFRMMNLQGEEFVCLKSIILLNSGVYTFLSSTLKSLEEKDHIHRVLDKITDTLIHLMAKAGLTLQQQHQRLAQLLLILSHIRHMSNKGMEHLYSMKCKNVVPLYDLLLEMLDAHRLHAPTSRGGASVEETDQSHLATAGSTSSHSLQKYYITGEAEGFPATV

The target of experiment [16] is X-box-binding protein 1 (Homo sapiens) (UniProt P17861). Description: ATG_Xbp1_CIS: Attagene CIS-FACTORIAL HepG2 Assay for human X-box Binding Protein 1 (XBP1) (AID 2282972). The following applies: HepG2 XBP1 cis-element reporter, Attagene multiplex; actives raise or lower the signal. In short, it runs like this:
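HepG2 cells transiently transfected with multiple cis-element reporter units report endogenous TF activity; 24 h exposure, then reporter mRNA measured by RT-PCR, 6-FAM labelling, HpaI digestion and capillary electrophoresis. Bidirectional fitting versus DMSO.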

Experiment [17] addresses Steroid hormone receptor ERR1 (Homo sapiens) (UniProt P11474). In words: ATG_ERRa_TRANS: Attagene TRANS-FACTORIAL HepG2 Assay for human Estrogen-Related Receptor alpha (ERRa) (AID 2282971; active = hit-call score of the fitted dose curve at least 0.9, where 1 is the maximum). Conditions: HepG2 Attagene TRANS reporter, ERRa transactivation. The gist of the method:
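Reporter transcript induction was quantified by RT-PCR and capillary electrophoresis of FAM-labelled, HpaI-cut products after 24 h treatment of HepG2 cells carrying transiently transfected GAL4-UAS reporter units and an exogenous ERRa-Gal4 fusion; activity scored as increase over DMSO.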

The target in experiment [18] is Nuclear receptor subfamily 1 group I member 3 (Homo sapiens) (UniProt Q14994). In words: ATG_CAR_TRANS: Attagene TRANS-FACTORIAL HepG2 Assay for human Constitutive Androstane Receptor (CAR) (AID 2282969; active = hit-call score of the fitted dose curve at least 0.9, where 1 is the maximum;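 note: activators raise reporter mRNA above DMSO so AC50 marks induction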). Conditions: HepG2 Attagene TRANS-FACTORIAL CAR reporter. In short, it runs like this: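 Readout is reporter mRNA induction, quantified by fluorescent primer extension and capillary electrophoresis after RT-PCR. Cells were HepG2 transiently carrying chimeric NR-Gal4 constructs with GAL4-UAS reporters, treated for 24 h; activity scored upward from DMSO.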
Chain of Nuclear receptor subfamily 1 group I member 3 (Homo sapiens) (Q14994 whole entry, looked up, the tested form may be a part): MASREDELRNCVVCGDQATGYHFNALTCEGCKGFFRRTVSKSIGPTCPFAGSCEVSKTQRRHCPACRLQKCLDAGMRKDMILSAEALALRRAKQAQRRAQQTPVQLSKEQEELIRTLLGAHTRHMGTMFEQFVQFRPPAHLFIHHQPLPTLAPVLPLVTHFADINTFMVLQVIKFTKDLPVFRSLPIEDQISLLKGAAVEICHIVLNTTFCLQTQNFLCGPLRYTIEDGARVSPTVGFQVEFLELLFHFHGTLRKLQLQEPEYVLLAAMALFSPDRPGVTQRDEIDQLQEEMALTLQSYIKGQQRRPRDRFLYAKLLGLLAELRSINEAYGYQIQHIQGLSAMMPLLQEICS

Experiment [19] in a line: ATG_M_19_TRANS: Attagene TRANS-FACTORIAL HepG2 Assay for M19 Transcription Factor (Internal Marker) (AID 2282974; active = hit-call score of the fitted dose curve at least 0.9, where 1 is the maximum). The following applies: HepG2 Attagene TRANS-FACTORIAL M19 internal marker reporter. In short, it runs like this: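 HepG2 transiently transfected with GAL4-UAS multiplex reporter constructs, exposed 24 h; reporter RNA quantified by RT-PCR, 6-FAM labeling, HpaI digestion and capillary electrophoresis; internal background marker fitted upward versus DMSO.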

Inconclusive results are not listed. Where a structure was tested more than once in an assay, its records may differ in their call. Active and inactive are the calls of the source. Rule for the calls, unless noted: active = hit-call score of the fitted dose curve at least 0.9, where 1 is the maximum; inactive = score below 0.9.

Chain of Paired box protein Pax-6 (Homo sapiens) (P26367 whole entry, looked up): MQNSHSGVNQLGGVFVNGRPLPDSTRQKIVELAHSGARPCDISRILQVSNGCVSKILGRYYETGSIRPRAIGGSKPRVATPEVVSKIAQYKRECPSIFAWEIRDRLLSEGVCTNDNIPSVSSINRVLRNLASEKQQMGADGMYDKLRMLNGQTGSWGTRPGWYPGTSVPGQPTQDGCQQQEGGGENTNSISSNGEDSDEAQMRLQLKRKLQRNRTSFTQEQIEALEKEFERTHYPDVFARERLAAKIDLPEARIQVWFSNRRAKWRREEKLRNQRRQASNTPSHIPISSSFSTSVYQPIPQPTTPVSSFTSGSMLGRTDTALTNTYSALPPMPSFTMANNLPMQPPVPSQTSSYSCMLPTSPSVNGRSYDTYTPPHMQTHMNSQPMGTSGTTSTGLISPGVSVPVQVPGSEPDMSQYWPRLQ
Chain of X-box-binding protein 1 (Homo sapiens) (P17861 whole entry, looked up): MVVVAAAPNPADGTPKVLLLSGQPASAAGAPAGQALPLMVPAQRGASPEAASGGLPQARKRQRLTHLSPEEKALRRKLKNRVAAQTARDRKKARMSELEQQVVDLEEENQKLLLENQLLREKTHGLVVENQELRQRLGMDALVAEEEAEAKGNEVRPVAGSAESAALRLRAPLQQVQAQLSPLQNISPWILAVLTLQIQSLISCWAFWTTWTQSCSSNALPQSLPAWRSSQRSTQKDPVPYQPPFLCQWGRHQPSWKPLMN
Chain of Steroid hormone receptor ERR1 (Homo sapiens) (P11474 whole entry, looked up, the tested form may be a part): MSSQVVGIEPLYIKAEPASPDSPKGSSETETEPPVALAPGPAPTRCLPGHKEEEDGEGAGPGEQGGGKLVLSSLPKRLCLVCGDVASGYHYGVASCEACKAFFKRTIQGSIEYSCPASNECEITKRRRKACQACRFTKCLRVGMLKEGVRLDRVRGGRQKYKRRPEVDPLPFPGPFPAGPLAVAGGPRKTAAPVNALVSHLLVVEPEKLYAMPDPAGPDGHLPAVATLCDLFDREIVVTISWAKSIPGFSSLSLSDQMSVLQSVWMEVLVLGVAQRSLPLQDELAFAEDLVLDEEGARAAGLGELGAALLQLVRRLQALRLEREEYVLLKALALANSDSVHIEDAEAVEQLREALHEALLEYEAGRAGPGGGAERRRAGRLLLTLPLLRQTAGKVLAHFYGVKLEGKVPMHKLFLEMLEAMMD

Turning to `Cc1ccc(N)cc1N`, the outcome in [1], in [2], in experiment [3], in experiment [4], in experiment [5] and in experiment [6] was inactive. The compound was called inactive in [7], in [8], in experiment [9], in experiment [10], in [11] and in [12]. The outcome in experiment [13], in experiment [14], in experiment [15] and in experiment [16] was inactive.

Broadly, the AC50 is the midpoint of the concentration-response curve, whichever way the signal moves. In the case of `Cc1c([N+](=O)[O-])cc2c(c1[N+](=O)[O-])C(C)(C)CC2(C)C`, the result in [1], in experiment [2], in [4], in experiment [5], in experiment [6] and in experiment [7] was inactive. Also, the result in experiment [9], in experiment [10], in experiment [11], in experiment [12], in experiment [13] and in experiment [14] was inactive. Also, the compound was classed as inactive in experiment [15], in experiment [17] and in [16]. In addition, the AC50 in experiment [3] is 0.964 µM (active); in [8] it was 7.71 µM (active).

As for `C/C(=N\NC(=O)Nc1cc(F)cc(F)c1)c1ncccc1C(=O)O`, the compound was called inactive in [2], in experiment [3], in experiment [5], in [6], in experiment [7] and in experiment [8]. The call in [9], in [10], in [11], in [12], in [13] and in experiment [14] was inactive. The compound was called inactive in experiment [18], in experiment [15], in experiment [16] and in experiment [19]. In [3], the AC50 is 172 µM (active).

For the compound `[N-]=[N+]=[N-]`, the call in experiment [2], in experiment [3], in [4], in experiment [5], in experiment [6] and in [7] was inactive. For the same compound, the result in experiment [8], in experiment [9], in experiment [10], in experiment [11], in experiment [12] and in [13] was inactive. The compound was called inactive in [14], in experiment [18], in [15] and in [16].
